# High-throughput results from PubChem.
# Sampled rows, rich in hits. Any-hit rate of the full collection: about 1%.
# RXFP1 agonist – qHTS Assay for Agonists of the Relaxin Receptor RXFP1; Potency, µM (highest dose often 57.5 µM), for inactives: at the top dose activation, usual class: activators; 0.3% of 370,000 active; HEK293T-RXFP1 cAMP TR-FRET, 30 min; response scale: percent of porcine relaxin response, buffer zero; Relaxin receptor 1 (Homo sapiens), Q9HBX9; active = well fitted activation curve with a large enough effect; inconclusive = small, poorly fitted or top-dose-only effect; note: potency is the fitted concentration of half-maximal effect; % is set by controls: 0 for no effect and ±100 for the full control effect; nearly all actives have a fitted effect of over 60% in size
# Target sequence (Q9HBX9 whole entry, looked up): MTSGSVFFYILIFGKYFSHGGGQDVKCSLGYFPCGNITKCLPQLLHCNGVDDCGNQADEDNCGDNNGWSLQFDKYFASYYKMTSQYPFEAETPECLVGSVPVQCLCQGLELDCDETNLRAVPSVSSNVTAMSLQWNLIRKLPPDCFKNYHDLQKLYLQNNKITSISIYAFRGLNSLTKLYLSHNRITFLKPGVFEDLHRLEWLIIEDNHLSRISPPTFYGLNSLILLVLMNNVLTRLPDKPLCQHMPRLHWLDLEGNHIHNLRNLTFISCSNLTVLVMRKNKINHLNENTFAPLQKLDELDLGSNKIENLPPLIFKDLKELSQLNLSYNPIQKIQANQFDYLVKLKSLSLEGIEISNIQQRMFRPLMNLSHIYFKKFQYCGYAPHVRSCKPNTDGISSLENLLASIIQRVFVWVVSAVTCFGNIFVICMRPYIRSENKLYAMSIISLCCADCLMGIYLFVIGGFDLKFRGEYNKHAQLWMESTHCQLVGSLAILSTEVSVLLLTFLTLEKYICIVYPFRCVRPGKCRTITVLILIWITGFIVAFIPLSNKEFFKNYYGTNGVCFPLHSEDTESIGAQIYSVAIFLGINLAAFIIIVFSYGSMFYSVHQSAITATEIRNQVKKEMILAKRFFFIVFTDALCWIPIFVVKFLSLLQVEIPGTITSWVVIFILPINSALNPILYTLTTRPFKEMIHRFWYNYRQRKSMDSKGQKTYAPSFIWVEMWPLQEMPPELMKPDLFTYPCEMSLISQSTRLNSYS
#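 HEK293 cells stably expressing RXFP1, treated 30 min at 37C with compounds plus PDE4 inhibitor Ro 20174; cAMP measured by HTRF TR-FRET. Normalized to buffer and 29 nM porcine relaxin; EC50 by Hill fit.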
# gsp antagonist – qHTS for Antagonists of gsp, the Etiologic Mutation Responsible for Fibrous Dysplasia/McCune-Albright Syndrome: qHTS. Potency, µM (titrated, usually from 76.9 µM), without a hit: top-dose activity change, negative = inhibition, most hits filed as inhibitors. gsp-mutant cells, cAMP HTRF, 30 min. AID 624288, 2012. 0.4% of 340,000 active; calls by dose curve; cell line not stated here;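 note: intracellular cAMP measured with PDE inhibitor Ro 20-1724 present during compound exposure; potency is the fitted concentration of half-maximal effect; % is set by controls: 0 for no effect and ±100 for the full control effect; nearly all actives have a fitted effect of over 65% in size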
#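 HTRF cAMP measurement after 30 min RT detection following 30 min, 37C compound treatment alongside […] (added as 300 uM solution) in G418-selected cells seeded at 2000/well and grown 16–24 h.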
# gsp agonist – qHTS for Agonist of gsp, the Etiologic Mutation Responsible for Fibrous Dysplasia/McCune-Albright Syndrome: qHTS. 0.13% of 340,000 active. Potency, µM (series often up to 76.9 µM), for the others: top-dose activation (cAMP increase), most hits filed as activators. gsp mutant cells, cAMP HTRF, 30 min. AID 624287, 2012; active = well fitted activation curve with a large enough effect; inconclusive = small, poorly fitted or top-dose-only effect, or another doubt; inactive = no such curve, though single readings can be large or run the other way; cell line not stated here;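 note: phosphodiesterase inhibitor Ro 20-1724 added with compounds to block cAMP breakdown; potency is the fitted concentration of half-maximal effect; nearly all actives have a fitted effect of over 60% in size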
#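 Cells stably selected in G418 were plated at 2000/well, grown 16-24 hr, then given compounds in DMSO with the PDE inhibitor […] (300 uM solution added) for 30 min at 37C; cAMP was read by HTRF.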
# RXFP1 antagonist – qHTS Assay for Antagonists of the Relaxin Receptor RXFP1. AID 1259400, 2018. 0.59% of 350,000 active. activity change, negative = inhibition, % at 57.5 µM. Relaxin receptor 1 (Homo sapiens), Q9HBX9. HEK293-RXFP1, relaxin-stimulated cAMP HTRF, 30 min; active compounds read low;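 active = activity change of -60% or lower, but not beyond a set lower limit; inconclusive = change between -60% and -40%, or beyond the set limit; inactive = change above -40%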; note: % is set by controls: 0 for no effect and ±100 for the full control effect
# TSHR antag – Antagonists of the Thyroid Stimulating Hormone Receptor: HTS campaign; Thyrotropin receptor (Homo sapiens), P16473; TSHR-expressing cells, TSH-stimulated cAMP HTRF, 2 h; active compounds read low; activity change, negative = inhibition, % at 11.5 µM; 0.2% of 330,000 active; AID 504810, 2011;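 active = activity change below a set negative limit, meaning inhibition stronger than a set level, cut at about -70% in these data; inconclusive = activity change between two set negative limits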; note: % is set by controls: 0 for no effect and ±100 for the full control effect
#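 Freshly harvested TSHR cells receive pin-tooled compound, then EC80 TSH at 4nM final. After 2 hours at 37 deg C, antibody in lysis buffer and cAMP-d2 are added; 30 minutes at ambient temperature precede the HTRF read.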
# Active calls of the source: *; ? = inconclusive; / = no result shown; + = active, no number; ! = not active in a repeat; [ ] = remark or other dose.
SMILES,RXFP1 agonist,gsp antagonist,gsp agonist,RXFP1 antagonist,TSHR antag
CN1Cc2cc(C(=O)N3CCC(C4CCNCC4)CC3)ccc2N[C@@H](CC(=O)O)C1=O,/,/,/,-13,/
CCN(CC)S(=O)(=O)c1ccc(OC)c(NC(=O)CSCc2c(C)noc2C)c1,/,4%,18µM*,14,35
O=C(Cc1ccc(Cl)cc1)N/N=C/c1cccc(O)c1,1%,50µM*,0%,10,17
O=C(CSc1nc2c([nH]c3ccccc32)c(=O)n1-c1ccccc1)Nc1ccc2c(c1)OCO2,-1%,/,/,4,/
O=C(Nc1nc(-c2ccc(F)cc2)cs1)c1cccc(N2C(=O)CCC2=O)c1,5%,?,-34%,-22,16
Cc1ccc(C)c(NC(=O)CSc2nc(-c3ccccc3)c(C#N)c(=O)[nH]2)c1,-3%,/,/,10,/
COc1ccc(N(C)C(=O)c2ccc3c(Cl)c4c(nc3c2)CCCC4)c(OC)c1,2%,?,-20%,-96*,18
O=[N+]([O-])c1ccc2nc(-c3ccncc3)[nH]c2c1,27%,-3%,10µM*,0,8
CC(CCc1ccccc1)NC(=O)C1CCN(c2nnc(-n3cccc3)s2)CC1 (stereo not drawn),-1%,-2%,13µM*,/,1
Cc1ccc(-n2cc(CNCCCn3cccn3)c(-c3cccc(C)c3)n2)cc1,1%,1%,-12%[15.4 µM],-64*,-4
CCOC(=O)c1cc(-c2ccccc2)n(CC(=O)N(C)c2ccc(OC)cc2)c1C,-3%,/,/,-74*,/
CN(C)c1ccc(/C=N/n2c(-c3cccnc3)n[nH]c2=S)cc1,4%,?,12%,-1,-9
CCOc1cc(CNC(=O)c2ccc(C)c(NC(=O)c3nsc4ccccc34)c2)ccc1OC,6%,/,/,-27,/
COCCCNC(=O)c1ccc(OC)c(OC2CCN(C(C)C)CC2)c1,2%,50µM*,20%,1,7
Cc1ccc2c(c1)N(C(=O)N1CCC(C(=O)NC3CCCCCC3)CC1)CC(C)O2 (stereo not drawn),-1%,/,/,-7,/
CC(=O)Nc1ccc(NC(=O)CSc2ccc3nnc(-c4ccccn4)n3n2)cc1,8.9µM*,30%,?,2,18
COc1ccc(OC)c(CNC(=O)c2c(C)oc3ncn(CC(C)C)c(=O)c23)c1,0%,/,/,/,/
CN(C(=O)CSc1ncnc2sc3c(c12)CCCC3)C1CCS(=O)(=O)C1 (stereo not drawn),/,-4%,11µM*,12,-8
COc1ccc(CCNC(=O)c2ccc(-c3ccc([N+](=O)[O-])cc3)o2)cc1OC,3%,32µM*,0%,4,-9
COc1ccc(C(O)(C2CCCCC2)C(CN2CCOCC2)c2ccccc2)cc1 (stereo not drawn),0%,-19%,-2%,-90*,0
Cc1ccc(CNC(=O)CN(C)S(=O)(=O)c2ccc(Br)s2)cc1,4%,/,/,-4,/
O=C(Nc1ccccc1C(=O)O)c1ccc(NC(=O)c2ccc(Br)o2)cc1,-2%,35µM*,22%,-37,-29
COc1ccc(C)cc1NC(=O)Cn1c(=O)n(Cc2nc(C)no2)c(=O)c2ccccc21,0%,/,/,-4,/
CCOC(=O)c1sc2nc(NC(=O)C(C)(C)C)sc2c1C,2%,32µM*,0%,/,-17
CC(=O)N(C1=C(Cl)C(=O)c2ccccc2C1=O)C1CCCCC1,-3%,?,28%[15.4 µM],-99*,-82*
SMILES,RXFP1 agonist,gsp antagonist,gsp agonist,RXFP1 antagonist,TSHR antag
CN1CCc2c(sc(NC(=O)CS(=O)(=O)c3ccccc3)c2C(N)=O)C1,0%,?,0%[15.4 µM],-63*,0
COc1cc2c(cc1OC)CN(C(=O)[C@H](C)N[C@@H](CCc1ccccc1)C(=O)O)[C@H](C(=O)O)C2,/,/,/,23,/
COc1ccc(NC(=O)N2CCC(CN3CCCC3)CC2)c(OC)c1,2%,/,/,-8,/
COc1ccc(C(=O)Nc2ccccc2C(=O)O)cc1Cl,0%,?,-10%,-12,-28
Cc1ccc(CCNC(=O)c2ccc3c(Cl)c4c(nc3c2)CCCC4)cc1,5%,/,/,/,/
COC(=O)COc1ccc(S(=O)(=O)NCc2ccncc2)cc1,2%,11µM*,-19%,/,-23
COc1ccc2oc(=O)c(-c3csc(Nc4ccc(O)cc4)n3)cc2c1,-3%,25µM*,0%,-39,-26
Cc1ccc(CN(C(=O)c2ccccc2Br)C2CCS(=O)(=O)C2)o1 (stereo not drawn),0%,/,/,13,/
Cc1nc(Nc2ccc(Cl)c(Cl)c2)sc1C(=O)Nc1ccccc1,5%,50µM*,2%,-20,1
CC(C)CCn1c2ccccc2c2cc(CC(N)=O)ccc21,0%,1%,2%,-72*,-7
Cc1cccc(CS(=O)(=O)c2ncc(Cl)c(C(=O)Nc3nnc(C(C)C)s3)n2)c1,-1%,20µM*,-1%[15.4 µM],?,-74*
Cc1nc(Nc2ccc(Cl)cc2Cl)sc1C(=O)Nc1ccccc1,0%,?,-5%[15.4 µM],-13,-5
COc1ccc(Nc2nc(N3CCCCC3)c3ccccc3n2)cc1,3%,-33%,-6%,-66*,-9
Cc1ccc(NS(=O)(=O)c2c(C)nc3sccn3c2=O)cc1,0%,4%,-91%,-79*,-9
CCOC(=O)C1CCCN(c2nc3c(S(=O)(=O)c4ccc(Br)cc4)nnn3c3ccsc23)C1 (stereo not drawn),24%,/,/,-9,/
CSc1nnc(NC(=O)c2nc(S(=O)(=O)Cc3cccc(C)c3)ncc2Cl)s1,2%,40µM*,-9%[15.4 µM],-73*,?
O=C1/C(=C2\C(=O)N(Cc3ccc(F)cc3)c3ccccc32)SC(=S)N1CCS(=O)(=O)O,0%,-1%,-51%,-72*,-2
Cc1ccc(Cl)c(OCC(O)CNC(C)(C)C)c1 (stereo not drawn),/,/,/,-4,/
CC(=O)N1N=C(c2ccc(C)o2)CC1c1cccc(F)c1 (stereo not drawn),-1%,-4%,?,-61*,0
CCC(=O)N1CCc2cc(Br)cc(S(=O)(=O)N3CCCC(C(=O)NCc4ccc(C)cc4)C3)c21 (stereo not drawn),5%,/,/,/,/
Cc1cc(C)cc(NS(=O)(=O)c2ccc3c(c2)c(=O)n(C)c(=O)n3C)c1,26%,1%,25µM*,7,-6
COc1cccc(CN2C(=O)c3ccccc3Sc3ccc(C(=O)NCCc4ccc(C)cc4)cc32)c1,2%,/,/,/,/
O=C(CN1CCN(c2cccc(C(F)(F)F)c2)CC1)Nc1cccc(C(F)(F)F)c1,0%,-1%,-2%,-7,-13
CCCOc1ccc(C2C(=O)N(C3CCCCCC3)CC(=O)N2CCCOCC)cc1OC (stereo not drawn),1%,/,/,10,/
O=C(Nc1ccc(Cl)c(Cl)c1)c1ccccc1,0%,11µM*,/,/,-21
